An excerpt weighted towards active compounds, which were near 0.16% of everything screened.
Ub-GFP proteasome = proteasome inhibitors stabilizing ubiquitin-GFP reporter | Ubiquitin-GFP reporter cells, proteasome inhibition, GFP fluorescence; response scale: untreated = 0%, 10 µM MG-132 = 100% | Potency, µM (doses to about 45.9 µM), inactives show at the highest dose activation (GFP accumulation), usual class: activators | 67,000 tested, under 10 active; active means well fitted activation curve with a large enough effect, not every such curve was filed as active; further: potency means the concentration at half of the fitted maximal effect
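U2OS cells stably expressing ubiquitin(G76V)-GFP, seeded overnight in 0.5% FBS medium, were exposed to compounds (qHTS, 46 uM to 2.9 nM) for 4 hr at 37 °C. GFP-positive cells were counted by laser cytometry (488 ex/515 em), normalized between basal and 10 uM MG-132.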
Epigenetic mod = epigenetic modulators derepressing GFP locus in mouse cells | mouse C127i GFP locus derepression, cytometry, 30 h | Potency, µM (titrated, usually from 46.1 µM), inactives show top-dose GFP derepression (activation) | actives 0.09% (n = 68,000); further: % of control where 0% means no effect
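Read-out is the number of GFP-positive cells, scored as fluorescent objects 20 to 120 um wide, reflecting derepression of a silenced CMV-GFP reporter in murine C127i cells after 30 h compound exposure at 37 C.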
IkB signaling = inhibitors of IkB signaling in ABC-DLBCL cells | actives 0.04% (n = 110,000) | Potency, µM (highest dose often 57.1 µM), for inactives: at the highest dose IkBa stabilization activation | AID 445 | ABC-DLBCL IkBa-CBG/CBR dual luciferase ratio, 4 h; response scale: scaled: untreated 0%, proteasome inhibitor 100%; active means well fitted curve in the direction sought with a large enough effect in the signal ratio, not every such curve was filed as active; the % refers to the signal ratio;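 further: potency means the concentration at half of the fitted maximal effect; the direction sought is a rising ratio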
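Luminescence ratio of IκBα-fused green versus native red beetle luciferase in OCI-Ly3 cells, 4 h post-doxycycline with compound; red signal alone, scaled from basal (0%) to zero light (-100%), flagged nonspecific or cytotoxic effects.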
USP2a inh = USP2a (human) protease inhibition; O75604; USP2a enzymatic assay, qHTS inhibition; Potency, µM (series often up to 38.3 µM), without a hit: top-dose activity change, negative = inhibition, usual class: inhibitors; actives 0.1% (n = 60,000); further: potency means the concentration at half of the fitted maximal effect; nearly all actives have a fitted effect of over 60% in size
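20 nM USP2 core + cpd, 30 min RT; add 20 nM Ub-PLA2/20 uM NBD C6-HPC; read Ex460/Em535 at 0 h and 2.5 h. Normalized to NEM; qHTS curve fit/classification.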
HBB splicing = alters splicing of the hemoglobin beta chain; Potency, µM (doses to about 46.1 µM), inactives show at the top dose activation, usual class: activators; HBB splicing reporter cell assay, activation; EGFP reporter with mutant IVS2-654 intron; response scale: normalised to 500 nM splice-correcting PNA; actives 0.06% (n = 65,000); further: potency means the concentration at half of the fitted maximal effect; 0% is about no effect
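HeLa cells stably expressing EGFP interrupted by mutant beta-globin intron 2 (IVS2-654), 500/well in 2% FCS. Treated with compound for 2 days at 37C. Splicing correction scored as total well GFP intensity (488 nm excitation, 500-520 nm emission); 500 nM antisense PNA served as control.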
Numbers without * were called inactive; x = not tested or not shown; [ ] = dose if it differs, or a comment. Unless noted, the call rests on the fitted dose curve; in most records, active means well fitted curve in the direction sought with a large enough effect; inconclusive means small, poorly fitted or top-dose-only effect, or another doubt; inactive means no such curve, though single readings can be large; an effect the other way counts as inactive or inconclusive.

SMILES | Ub-GFP proteasome | Epigenetic mod | IkB signaling | USP2a inh | HBB splicing
Cc1c(C(=O)O)c(O)cc2c1C(=O)c1c(O)c([C@@H]3O[C@H](CO)[C@@H](O)[C@H](O)[C@@H]3O)c(O)c(O)c1C2=O | 4.5% | -2.3%[9.22 µM] | -0.3%[11.4 µM] | x | x
COC(=O)C1=C(N)Oc2cc(C)oc(=O)c2C1c1ccncc1 (centres undefined) | x | 0.9%[20.6 µM] | x | x | x
O=C(c1ccc(S(=O)(=O)N2CCC(c3nc4ccccc4s3)CC2)cc1)N1CCOCC1 | -1.7% | -2.3% | 0.1% | x | 0.1%[57.5 µM]
CCCc1cc2c(c(=O)o1)C(O)C1OC1C2=O (centres undefined) | x | x | x | x | 2.1%[9.22 µM]
Cc1cccc(N2C(=O)c3cccc4c(N(C)CCO)ccc(c34)C2=O)c1 | -4.2%[9.17 µM] | 0.0% | -1.2% | 41.4%[7.66 µM] | 20µM*
COC(=O)/C(=C1/Oc2cc(C)oc(=O)c2S1)C(F)(F)F | x | 10µM* | x | x | x
Nc1nc(N)nc(CCCCc2nc(N)nc(N)n2)n1 | -6.9%[9.17 µM] | 5.6%[9.22 µM] | 0.2%[11.4 µM] | x | 2.3%[9.22 µM]
c1ccc(-c2ccc(-c3ccc(C4=NCCN4)cc3)o2)cc1 | -6.5%[9.17 µM] | 6.9%[9.22 µM] | -4.4%[11.4 µM] | x | -0.1%[9.22 µM]
O=C1c2c(O)cc(O)cc2O[C@@H](c2ccc(O)c(O)c2)[C@H]1O | 4.1% | 0.5% | 1.6% | -3.7% | 0.6%
CCCCCCCC(=O)O | x | x | 1.2% | x | -0.8%
O=C(c1ccc(S(=O)(=O)N2CCC(c3nc4ccccc4[nH]3)CC2)cc1)N1CCOCC1 | 0.1% | -1.7% | 0.1% | 12.6µM* | x
CCCCCCC/C=C\CCCCCCCCC(=O)O | -2.0% | 1.1% | 20.1% | 12.6µM* | 0.2%
COc1ccc2c(c1OC)C(=O)N(c1cccc(C)c1)C2=O | -4.8% | 2.5% | -1.6% | -10.9% | -3.1%
O=c1oc2ccccc2n1CCn1c2ccccc2c2nc3ccccc3nc21 | -11.4% | 2.3% | 0.0% | 10µM* | -0.4%
